# TDP-43 yeast inh – TDP-43 toxicity inhibition in yeast. TDP-43 expressing yeast growth rescue, BacTiter-Glo, 24 h. Potency, µM (top dose mostly 46.1 µM), inactives show at the top dose growth rescue (activation), most hits filed as activators. actives 1.8% (n = 410,000). AID 652104; also: % of control where 0% means no effect; nearly all actives have a fitted effect of over 50% in size
#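 Cell-based yeast growth screen: TDP-43 expression induced in galactose, inoculum OD600=0.02 after raffinose pregrowth to mid-log. Read-out BacTiter-Glo luminescence at 24 hr, 30 deg C; inhibition of toxicity seen as signal increase.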
# FUS yeast rescue – rescues growth of FUS-expressing yeast | S. cerevisiae FUS-expressing, growth rescue, OD600, 24 h | Potency, µM (doses to about 76.6 µM), hits mostly activators | actives 0.24% (n = 390,000) | AID 1347120;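 also: plate controls were DMSO vehicle for no effect and reference control for full effect; nearly all actives have a fitted effect of over 55% in size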
#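 Compound concentration series was pinned onto galactose-induced FUS-expressing yeast seeded at OD 0.005. Plates sat 24hr at 30C; absorbance at 600 nm gave growth. DMSO served as background control.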
# aSyn rescue – alpha-synuclein toxicity inhibition in yeast; Yeast expressing alpha-synuclein, growth rescue, BacTiter-Glo, 24 h; Potency, µM (top dose mostly 46.1 µM), for the others: at the highest dose growth rescue (activation), usual class: activators; actives 0.14% (n = 370,000); AID 652106; also: % of control where 0% means no effect; nearly all actives have a fitted effect of over 65% in size
#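 Readout is rescue of growth in alpha-synuclein-expressing yeast, so inhibitors of toxicity appear as activators. Growth after 24 hr at 30 deg C in galactose medium is quantified by luminescence.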
# Abeta yeast res – compounds reversing amyloid beta toxicity in yeast; yeast expressing A-beta42, growth rescue, OD600, 48 h; response scale: 0% DMSO, 100% iron-clioquinol control; Potency, µM (top dose mostly 46.1 µM), hits mostly activators; actives 0.063% (n = 410,000); AID 1347071; also: nearly all actives have a fitted effect of over 55% in size
#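 Yeast A-beta toxicity model in growth medium with pinned compounds, 48 h at 30 C; growth read as absorbance at 600 nm. Normalized to FeCl3/clioquinol equimolar mix (positive) and DMSO (negative).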
# * marks the source's active call; other numbers are inactive results; i = inactive; ? = inconclusive; . = not tested or not shown; [ ] = another dose, or the depositor's remark. The list is not random: actives were taken first. Their share in the collection is about 2.1%. Calls follow the shape of the dose curve; as a rule, active = well fitted curve in the direction sought with a large enough effect; inconclusive = small, poorly fitted or top-dose-only effect, or another doubt; inactive = no such curve, though single readings can be large; an effect the other way counts as inactive or inconclusive. Potency is read from the fitted curve at half-maximal effect.
SMILES,TDP-43 yeast inh,FUS yeast rescue,aSyn rescue,Abeta yeast res
CC(=O)c1cccc(NC(=O)c2ccc3c(c2)OCO3)c1,13µM*,i,3%,i
Cc1cc(Nc2ccc(Cl)cc2)n(-c2ccccc2)n1,10µM*,i,9%,i
Clc1ccc2c(Cl)cc[n+](CCC3CCCCC3)c2c1,.,.,-4%,.
O=C(CCSCc1ccc(Cl)cc1)N1CCN(c2ccccc2F)CC1,?,i,.,i
CCc1cc2c(=O)[nH]c(-c3ccccn3)nc2s1,?,.,18µM*,?
CC(C)c1cc(N2CCN(C(=O)c3ccco3)CC2)n2c(nc3ccccc32)c1C#N,8%,i,0%,i
Cc1ccc(C(=O)Nc2nccc(-c3cccs3)n2)cc1,13µM*,i,-1%,i
Cc1nc(SCc2cccc(Oc3ccccc3)c2)n[nH]1,28µM*,i,-32%,i
Nn1c(SCC(=O)N2c3ccccc3Sc3ccc(Cl)cc32)nnc1-c1cc(-c2ccc(F)cc2)n[nH]1,.,14µM*,.,.
CS(=O)(=O)c1ccc(NC(=O)COc2ccccc2C(=O)Nc2ccccc2)cc1,.,.,-6%,.
CC(=O)NCC1COc2ccccc2O1 (configuration not stated),18%,i,4%,i
COc1cc(/C=C/C(=O)c2ccc(O)cc2)ccc1OCC#N,-9%,.,1%,i
COc1ccccc1N1CCN(C(=O)COc2cccc3ccccc23)CC1,35µM*,?,?,i
CCc1cccc(NC(=O)Cn2nc(-c3cc(C)ccc3C)ccc2=O)c1,28µM*,?,.,?
O=C(O)Cc1ccc(Oc2ncc(C(F)(F)F)cc2Cl)cc1,13µM*,i,2%,i
Cc1ccc(-c2cc(-c3nnc4sc(COc5ccccc5)nn34)[nH]n2)cc1,.,i,.,.
CCCN1CNc2c(c(=O)[nH]c(=S)n2CCc2cc(C)ccc2C)C1,.,.,-8%,.
CN(C)c1ccc(C(CNC(=O)c2ccccc2)c2c[nH]c3ccccc23)cc1 (configuration not stated),3%,11µM*,-1%,i
COc1cccc(-c2cnc3c(NC=O)cc(-c4ccccc4Oc4ccccc4)cn23)c1,35µM*,?,?,i
Oc1cccc(C=NN=C2c3ccccc3-c3ccccc32)c1,28µM*,.,-28%,i
O=c1c2ccccc2ncn1CCCSc1ccccc1,13µM*,i,13%,i
O=C(CSc1ccc(-c2ccccn2)nn1)NCc1ccccc1,-10%,i,-2%,i
COc1ccc(C(=O)c2[nH]c(N)c(C(=O)c3ccccc3)c2-c2ccc(OC)c(OC)c2)cc1,.,i,.,.
Cc1nc(NC2CCCC2)c2nnn(Cc3ccccc3)c2n1,.,i,.,.
CN(Cc1cn(Cc2ccccc2)nn1)S(=O)(=O)c1ccccc1Br,.,i,.,.
SMILES,TDP-43 yeast inh,FUS yeast rescue,aSyn rescue,Abeta yeast res
CC(=O)NC(c1ccc(Cl)cc1Cl)c1ccc2cccnc2c1O (configuration not stated),32µM*,i,?,?
COc1ccc(-c2noc(CCc3ccccc3)n2)cc1,18µM*,i,-11%,i
C/C(=N\NC(=S)NCc1ccccc1)c1ccccc1,0%,i,-5%,3.5µM*
CC(=O)c1ccc(C(=O)N(CCCN(C)C)c2nc3c(C)c(C)ccc3s2)cc1,-10%,i,.,i
Cc1cc(C)c2c(N)c(C(=O)Nc3ccccc3Br)sc2n1,12%,i,-4%,i
CN(CCOC(=O)c1cccs1)C1CN(Cc2cn(Cc3ccccc3Cl)nn2)S(=O)(=O)C1 (configuration not stated),.,i,.,.
CCCC(=O)N1CCC1(C)C(=O)Nc1ccc(C)c(C)c1 (configuration not stated),5%,i,13%,i
CN(CCOC(=O)c1occ2ccccc12)C1CN(Cc2cn(Cc3ccccc3Cl)nn2)S(=O)(=O)C1 (configuration not stated),.,i,.,.
COc1ccc(C(=O)NNC(=S)NC(=O)c2ccc(OC)cc2)cc1,19%,i,13%,?
CCn1c2ccccc2c2cc(/C=C(/C#N)C(N)=S)ccc21,32µM*,.,1%,i
Cc1ccsc1S(=O)(=O)n1c(CN2CCOCC2)nc2ccccc21,.,i,.,.
Cc1ccccc1OCC(=O)N/N=C/c1ccc([N+](=O)[O-])o1,11%,i,5%,i
CC(C)CN1C(=O)N2CCc3ccccc3C2CS1(=O)=O (configuration not stated),.,i,.,.
C=C1CCN(Cc2ccccc2)S(=O)(=O)c2ccccc21,-12%,i,22µM*,i
Cc1ccc(Cl)cc1N1CCN(C(=O)c2cnn(C)c2C2CCN(C(=O)OC(C)(C)C)CC2)CC1,22µM*,?,.,i
CCC(=O)N1CCc2cc(Br)c(S(=O)(=O)N3CCC(C(=O)NCCCOC(C)C)CC3)cc21,.,i,.,.
Cc1noc(C)c1COc1ccccc1C(=O)N(C)Cc1ccc(C(C)(C)C)cc1,35µM*,i,5%,i
O=C(OCc1csc(-c2ccccc2)n1)c1ccc(O)cc1,10µM*,i,-8%,i
COc1cc2c(NC3CCN(C)CC3)nc(N3CCN(C)CC3)nc2cc1OCCCN(C)C,.,.,-18%,.
COc1ccc(NCc2cc3cc4c(cc3n(CC(=O)Nc3ccc(C)cc3)c2=O)OCO4)cc1,-6%,14µM*,-1%,i
O=C(COc1ccccc1)NNC(=S)NC(=O)c1ccccc1,3.5µM*,i,?,?
COc1cc(OC)c(NC(=O)C(C)n2nc(-c3ccc(C)c(C)c3)ccc2=O)cc1Cl (configuration not stated),13µM*,?,.,i
Cc1ccccc1NC1=CC(=O)CC(C)(C)C1,-15%,i,-2%,i
Nc1ccc2nc(-c3cccc(-c4nc5ccc(N)cc5[nH]4)c3)[nH]c2c1,14µM*,i,2%,?
c1ccc(Cn2c(SCC3CCC3)nnc2-c2cccnc2)cc1,.,i,.,.
SMILES,TDP-43 yeast inh,FUS yeast rescue,aSyn rescue,Abeta yeast res
Cc1ccc(NC(=O)CN2C(=O)CCSc3ccccc32)cc1C,.,i,.,.
Cc1cccc(NCc2ccc([N+](=O)[O-])s2)c1,?,i,27%,i
CC(C)NC(=O)C1(N2C(=O)c3ccccc3C2=O)CCCC1,11µM*,i,-7%,i
CCn1c2ccccc2c2cc(C=NNC(=O)CSc3nc4ccccc4c(=O)n3-c3ccccc3)ccc21,.,i,.,.
CCc1nnc(NC(=O)c2nc(S(=O)(=O)Cc3ccc(C)cc3)ncc2Cl)s1,18µM*,i,16%,i
Cc1[nH]n(-c2ccccc2)c(=O)c1Sc1ccc(Cl)cc1,10%,i,-54%,i
Cc1nc2c(-c3ccc(F)cc3)cnn2c(N)c1-c1ccccc1,13µM*,i,-16%,i
COc1ccc(OCC(O)COc2ccc(C(=O)O)cc2)cc1 (configuration not stated),.,i,.,i
COc1ccc(-c2csc(C(O)c3cccc(OC)c3)n2)cc1 (configuration not stated),20µM*,i,3.5µM*,?
